Bioassay records deposited in PubChem by NMMLSC.
BoNT-F LC inh: BoNT/F light chain protease inhibitors, primary screen, biochemical, flow cytometry, MLPCN library; Multiplex microsphere protease cleavage assay; inhibition, % at 10 µM; actives 0.22% (n = 360,000); Botulinum neurotoxin type F light chain protease (Clostridium botulinum); in the data active = inhibition above about 35%, passing the limit was not always enough; inconclusive = no clear call, values can overlap the other calls; also: plate controls were buffer without enzyme for full effect and enzyme alone for no effect
Anthrax LF inh2: Bacillus anthracis LF protease inhibitors, primary screen, biochemical, multiplex microsphere, MLPCN library; Lethal factor (Bacillus anthracis), P15917; multiplex microsphere protease cleavage assay; inhibition, % at 10 µM; actives 0.12% (n = 360,000); also: plate controls were buffer without enzyme for full effect and enzyme alone for no effect
Target sequence (P15917 whole entry, looked up): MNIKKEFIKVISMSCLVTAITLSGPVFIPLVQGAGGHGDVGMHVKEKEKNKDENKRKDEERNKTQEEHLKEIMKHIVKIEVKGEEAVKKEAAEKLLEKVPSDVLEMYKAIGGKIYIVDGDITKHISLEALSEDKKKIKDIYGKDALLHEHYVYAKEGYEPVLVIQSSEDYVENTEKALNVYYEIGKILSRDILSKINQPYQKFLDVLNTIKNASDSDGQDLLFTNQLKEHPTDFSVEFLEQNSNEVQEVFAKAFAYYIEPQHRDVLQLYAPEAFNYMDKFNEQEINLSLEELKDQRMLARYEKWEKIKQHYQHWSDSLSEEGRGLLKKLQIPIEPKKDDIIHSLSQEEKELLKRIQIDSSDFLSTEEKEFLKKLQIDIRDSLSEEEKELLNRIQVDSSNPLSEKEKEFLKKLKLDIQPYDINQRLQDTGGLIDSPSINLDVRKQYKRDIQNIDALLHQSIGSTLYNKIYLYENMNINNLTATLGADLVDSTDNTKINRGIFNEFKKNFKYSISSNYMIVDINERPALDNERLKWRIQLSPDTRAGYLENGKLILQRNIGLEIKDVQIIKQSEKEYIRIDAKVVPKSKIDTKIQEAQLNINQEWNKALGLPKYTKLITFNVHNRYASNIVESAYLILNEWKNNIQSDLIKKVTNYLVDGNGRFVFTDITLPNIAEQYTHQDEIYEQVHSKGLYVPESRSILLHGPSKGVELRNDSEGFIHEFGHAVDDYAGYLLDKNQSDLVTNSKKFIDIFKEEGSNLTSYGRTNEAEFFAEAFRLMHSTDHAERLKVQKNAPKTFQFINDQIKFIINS
BoNT-A LC inh2: BoNT/A light chain protease inhibitors, primary screen, biochemical, flow cytometry, MLPCN library | Botulinum neurotoxin type A light chain protease (Clostridium botulinum A str. ATCC 3502) | inhibition, % at 10 µM | actives 0.17% (n = 360,000) | multiplex microsphere protease substrate cleavage; also: plate controls were buffer without enzyme for full effect and enzyme alone for no effect
Bead autofluor: compound fluorescence in toxin protease inhibitor counterscreen; compound autofluorescence counterscreen, microsphere flow cytometry; stronger effect = higher value; fluorescence intensity (no concentration beside the values); actives 3.1% (n = 360,000); in the data active = fluorescence intensity above about 16000; inconclusive = no clear call, values can overlap the other calls
Numbers without * were called inactive; ? = inconclusive. Compounds with a hit are over-represented: about 3.5% of the library has one in this group of screens. Rule as the data show it, unless noted: active = inhibition above about 30%; inconclusive = no clear call, values can overlap the other calls; inactive = below that.

SMILES	BoNT-F LC inh	Anthrax LF inh2	BoNT-A LC inh2	Bead autofluor
COc1ccccc1NC(=O)C1CCN(c2ncccn2)CC1	-2	-3	-1	21787*
COc1cccc(CN2CCN(Cc3cc(OC)c(OC)cc3[N+](=O)[O-])CC2)c1	14	-13	?	16274*
COc1ccc(CNc2nc3ccccc3n2CCN2CCCCC2)c(OC)c1	6	-5	4	15231
C=CCOc1ccccc1CN1CCN(CCc2ccccc2)C(CCO)C1 (stereo not drawn)	-18	-5	1	3612
Cc1nc2ncnn2c(C)c1CCC(=O)N1CCOCC1	5	-5	2	22539*
CCC(=O)Nc1sc2c(c1C(N)=O)CCC2	0	-6	1	23030*
COC(=O)c1oc2c(c1C)C(=O)CC(C)(C)C2	0	-4	1	3457
O=C(Nc1ccccc1-c1nnc(SCc2ccc(Cl)cc2)o1)c1ccccc1	-1	-3	1	22262*
COc1ccc(OC)c(N(CC(=O)N2CCC(C)CC2)S(=O)(=O)c2ccccc2)c1	0	-7	?	20367*
C=CCn1c(O)c(C(CC)=Nc2ccc(N(CC)CC)cc2)c(=O)[nH]c1=O	1	-3	1	21974*
CC1=C(C)CC(C(=O)NCCc2ccc(F)cc2)C(C(=O)O)C1 (stereo not drawn)	-30	-12	0	3292
CCOc1ccc(CCNC(=O)C2CC(=O)N(Cc3ccc(OC)cc3)C2)cc1OCC (stereo not drawn)	2	-2	2	5507
Cc1ccc(OCCn2c(C)c(/C=N/n3cnnc3)c3ccccc32)cc1	?	8	2	3679
CC1CN(C2CCN(S(=O)(=O)Cc3ccccc3)CC2)CC(C)O1 (stereo not drawn)	2	-2	0	22746*
Cc1ccc(Cn2c(=O)c3ccccc3n3c(SCC(=O)N4CCCCC4C)nnc23)cc1 (stereo not drawn)	2	2	?	19920*
CC1CCCCN1C(=O)COC(=O)C1CCN(S(=O)(=O)c2ccc3c(c2)OCCO3)CC1 (stereo not drawn)	-80	-8	-46	17025*
CCCCNS(=O)(=O)CCNCc1ccco1	-1	-4	0	2985
Cc1onc(-c2ccccc2Cl)c1C(=O)Nc1ccc(-c2cn3cccnc3n2)cc1	0	-2	?	16485*
CC(C)OC(=O)c1c(NC(=O)CCn2nnc3ccccc32)sc2c1CCCC2	-2	1	?	20341*
COC(=O)c1ccc(OC)c(CN2CCCN(Cc3ccc(F)cc3)S2(=O)=O)c1	-16	0	2	3174
Cc1ccc(S(=O)(=O)Nn2c(O)c(C=C3N=c4ccccc4=N3)sc2=S)cc1	-5	6	8	5052
Cc1ccc(NC(=O)Cc2nnc(SCC(=O)Nc3ccccc3)n2C)cc1	-9	-2	0	8363
Cc1ccc(S(=O)(=O)CNC(=S)c2ccc3ccccc3c2)cc1	1	-1	?	22964*
Nc1ccc(-c2c3ccc(=O)cc-3oc3cc(O)ccc23)cc1C(=O)O	?	128*	21	9781
CCOC(=O)c1c(C)[nH]c(C(=O)CSc2ccc(Cl)cc2)c1C	-1	-24	?	16362*
SMILES	BoNT-F LC inh	Anthrax LF inh2	BoNT-A LC inh2	Bead autofluor
Nc1ccc(S(=O)(=O)N2CCCC2C(=O)O)cc1 (stereo not drawn)	-11	5	0	5844
O=C(Cc1csc(Nc2nc(=S)[nH]c3ccccc23)n1)NCc1ccc(Cl)cc1	-1	0	-1	23044*
O=C(Cn1nnc(-c2ccc(CN3CCOCC3)cc2)n1)N1CCCc2ccccc21	2	0	0	22876*
Cc1nc(NCC2CCCO2)c2oc3ccccc3c2n1 (stereo not drawn)	4	0	3	21375*
COc1ccc(C2CC(=O)C=C(NCc3ccc4c(c3)OCO4)C2)cc1 (stereo not drawn)	?	4	?	3915
O=C1CSc2ccc(C(=O)N3CCN(c4ccccn4)CC3)cc2N1	-7	-2	?	25914*
O=C(c1sc2cccc(F)c2c1Cl)N1CCN(c2ncccn2)CC1	-7	0	0	2242
O=C(NC1CCCCC1)c1ccc(S(=O)(=O)c2ccccc2)cc1	0	-4	0	4533
Cc1cc(NC(=O)C2CC(=O)N(c3ccccc3Cl)C2)no1 (stereo not drawn)	2	1	1	5669
CC1(C(=O)NS(=O)(=O)c2cccc(OC(F)F)c2)CCN1C(=O)c1ccccc1CCc1ccccc1 (stereo not drawn)	-7	-6	0	3686
CCc1c(C)sc(NC(=O)c2ccco2)c1C(=O)N1CCCCC1	1	0	2	22698*
